# Measurements published in PubChem BioAssay AID540352 (National Center for Advancing Translational Sciences (NCATS), 2011).
# Where “and” joins values, the source holds several entries; their conditions need not be identical. Equal values may be shown once. Inconclusive results are not listed. Calls of active or inactive are those of the source. Calls come from the whole dose curve; as a rule, active = well fitted inhibition curve with a large enough effect; inconclusive = small, poorly fitted or top-dose-only effect; inactive = no such curve, though single readings can be large or run the other way.
# Assay: qHTS for Inhibitos of Bacillus subtilis Sfp phosphopantetheinyl transferase (PPTase): Chemistry Optimization Followup in B. Subtilis 168
# Settings: B. subtilis 168 growth, BacTiter-Glo luminescence, 5 h; series mostly up to 114 µM
# Text: Phosphopantetheinyl transfer is a process essential to cellular viability and maintenance. Cell-permeable and stable compounds acting as PPTase inhibitors are anticipated to be antimicrobial agents in organisms with complimenting genotypes. […] This experiment evaluated a series of test compounds for antimicrobial activity with B. subtilis 168 (genotype: acpS+ and sfp-), a strain that contains a frameshift mutation in the sfp locus and thus requires a functional AcpS gene product for viability. [Mootz HD, 2001] This strain is expected to be sensitized to cell-permeable AcpS inhibitors, and insensitive to Sfp inhibitors. NIH Chemical Genomics Center [NCGC] NIH Molecular Libraries Probe Centers Network [MLPCN] MLPCN Grant: MH083266-01 Assay Submitter (PI): Michael Burkart, University of California, San Diego
# Innoculum preparation. Bacillus subtilis 168 is maintained on lysogeny broth (LB) solidified by the addition of 1.5% w/v agar. Single colonies were used to LB medium (2 mL) and shaken overnight at 30 masculineC. In the morning, this culture (100 ul) was used to seed a fresh LB medium (10 mL) and was shaken at 30 masculineC until the culture OD600 reached 0.5. This culture was diluted 1:100 in fresh LB medium to provide the inoculum below. Bacterial susceptibility. LB medium (2 uL) is dispensed into wells of a sterile white 1536-well plate. Test compounds (23 nL) prepared as serial dilutions in DMSO are added to the plate by pintool transfer. Innoculum (2 uL) is added, the plates are covered with a vented Kalypsys assay lid and incubated at 30 masculineC. After 5 h, Bac-Titer Glo (4 uL; Promega Corp, Madison, WI) is added to the plates. They are incubated 10 minutes at room temperature and then the luminescence detected in a ViewLux multimodal plate reader.
row,SMILES,Potency
1,FC(F)(F)c1cccc(N2CCN(C(=S)Nc3ccccn3)CC2)c1,46.9 µM (active)
2,FC(F)(F)c1cccc(N2CCN(C(=S)Nc3ncnc4ccccc34)CC2)c1,6.63 µM (active)
3,Cc1ccnc(NC(=S)Nc2cccc(C(F)(F)F)c2)c1,16.7 µM (active)
4,COc1ccnc(NC(=S)N2CCN(c3ncc(C(F)(F)F)cc3Cl)CC2)c1,14.8 µM (active)
5,Cc1cc(C)nc(NC(=S)N2CCN(Cc3cccc4ccccc34)CC2)c1,37.3 µM (active)
6,Cc1cc(C)nc(NC(=S)N2CCN(c3nsc4ccccc34)CC2)c1,52.7 µM (active)
7,COc1ccc(NC(=S)N2CCN(c3cccc(C(F)(F)F)c3)CC2)nc1,inactive
8,COC(=O)c1ccnc(NC(=S)N2CCN(c3cccc(C(F)(F)F)c3)CC2)c1,41.8 µM (active)
9,Cc1cc(C)nc(NC(=S)N2CCN(c3ccc(Cl)cc3Cl)CC2)c1,23.5 µM (active)
10,COc1cccc(NC(=S)N2CCN(c3ccccc3C(F)(F)F)CC2)n1,26.4 µM (active)
11,Cc1cncc(NC(=S)N2CCN(c3cccc(C(F)(F)F)c3)CC2)c1,inactive
12,Cc1cc(C)nc(NC(=S)N2CCN(c3cncs3)CC2)c1,46.9 µM (active)
13,OCc1ccnc(NC(=S)N2CCN(c3cccc(C(F)(F)F)c3)CC2)c1,46.9 µM (active)
14,Cc1cccc(NC(=S)N2CCN(c3cccc(C(F)(F)F)c3)CC2)c1,inactive
15,Cc1ccnc(NC(=S)N2CCN(c3cccc(C(F)(F)F)n3)CC2)c1,16.7 µM (active)
16,Cc1cc(C)nc(NC(=S)N2CCN(Cc3c(F)cccc3Cl)CC2)c1,inactive
17,Cc1ccnc(NC(=S)N2CCN(c3cccc(C(F)(F)F)c3)CC2)c1,41.8 µM (active) and 14.8 µM (active) and 16.7 µM (active)
18,S=C(Nc1cc(Cl)ccn1)N1CCN(c2ccc(Cl)cc2Cl)CC1,9.37 µM (active)
19,Cc1ccnc(NC(=S)N2CCN(c3ccc(N)cc3)CC2)c1,inactive
20,Cc1cc(C)nc(Nc2nnc(N3CCN(c4cccc(C(F)(F)F)c4)CC3)s2)c1,inactive
21,Cc1ccnc(NC(=S)N2CCN(c3cc(F)cc(Cl)c3)CC2)c1,5.91 µM (active)
22,Cc1ccnc(NC(=S)N2CCCN(c3cccc(C(F)(F)F)c3)CC2)c1,16.7 µM (active)
23,Cc1cc(C)nc(NC(=S)N2CCN(c3cc(Cl)c(Cl)cc3Cl)CC2)c1,21 µM (active)
24,Cc1ccnc(NC(=S)N2CCN(c3cccc(N(C)C)c3)CC2)c1,59.1 µM (active)
